The values that follow come from the OligoGym collection.
Also: reference of the scale not given here.

The target in one experiment is OLFML2A. As to the kind of experiment: pooled miR-30 sensor sort-seq; sequence = guide strand. The following applies: shRNA.
Turning to TTGTACATGTTACTCCAGCGGC, the sensor-assay potency score (higher = more potent) is -0.677.

Turning to TTGAGTTTCTCCATCTTCCACT, the sensor-assay potency score (higher = more potent) was -0.593.

Regarding TAGTTGGTGACATAGATCCTGT, the sensor-assay potency score (higher = more potent) was -0.519.

TACTTGATGATGTTCTTGGTGA came in with a sensor-assay potency score (higher = more potent) of 0.197.

The target in a further experiment is OLIG1. Described as above. The following applies: shRNA.
Sequence TTGGTTTTCGTTTTTAAGCAAG yielded a sensor-assay potency score (higher = more potent) of -1.05.

Turning to TAACGTCTGTAACAAATCGAAA, the sensor-assay potency score (higher = more potent) was -1.41.

In turn, TTGCTTTCTAAGAAACCCCCAG gave a sensor-assay potency score (higher = more potent) of -0.585.

TACCTATTTTAGTAAATCGGGA returned a sensor-assay potency score (higher = more potent) of -0.985.

Take TATGTAGCTCTTCAACTGCAAG: the sensor-assay potency score (higher = more potent) is -1.7.

With TAGTAAATCGGGAACACTGGAT, the sensor-assay potency score (higher = more potent) is -0.186.

TTAACGTCTGTAACAAATCGAA displayed a sensor-assay potency score (higher = more potent) of -0.686.

Take TACAGCTCTCCAAACAGCTGGT: the sensor-assay potency score (higher = more potent) is -0.013.

In the case of TTACCTATTTTAGTAAATCGGG, the sensor-assay potency score (higher = more potent) is -0.775.

Turning to TTGTTGATTCTGTACACCGTCA, the sensor-assay potency score (higher = more potent) is -0.445.

For TTTAAGAGCGAAAACTCTCTGC, the sensor-assay potency score (higher = more potent) was -0.0663.

Consider TCGGCTACTACCAACAACCAAA, for which the sensor-assay potency score (higher = more potent) was -1.38.

For another experiment, the target named is OMD. The description is as above. Particulars: shRNA.
TTCATTGTAACCAAGAAGGAGT yielded a sensor-assay potency score (higher = more potent) of -0.273.

On to TTGTGTGACATTCTTAGAGTAT, for which the sensor-assay potency score (higher = more potent) was -0.365.

TTGTAGTAGATTTGGAAGCTTA registered a sensor-assay potency score (higher = more potent) of -0.257.

Sequence TTAGTTGTATTGTTTGACCATT showed a sensor-assay potency score (higher = more potent) of -0.906.

In turn, TATTTCATTATTTTGTAGGTAT yielded a sensor-assay potency score (higher = more potent) of 0.614.

With TAGTGCTTCGTTGTTCACCATA, the sensor-assay potency score (higher = more potent) is -1.2.

TTTGTTGTGTCCAACACTGAGT gave a sensor-assay potency score (higher = more potent) of -0.557.

TTTGAGTAAGTTCTAATCCTAT gave a sensor-assay potency score (higher = more potent) of -0.412.

For TTTGTCGAAGTATTTTTCGGGT, the sensor-assay potency score (higher = more potent) is -0.262.

In the case of TATAGGTTTTGTGAAGTCGTAA, the sensor-assay potency score (higher = more potent) is -0.621.

In turn, TTAAATTCAATTCTGATCTTAT had a sensor-assay potency score (higher = more potent) of -0.256.

On to TTGGTCATAGTCTTCATCCCAC, for which the sensor-assay potency score (higher = more potent) is -0.0587.

The next experiment deals with OPRK1. Described as above. The following applies: shRNA.
Sequence ATCACGAACATGACCAGCGAGT yielded a sensor-assay potency score (higher = more potent) of -1.24.

With TTGCTGTCTTCATCTTTGTGTA, the sensor-assay potency score (higher = more potent) is -0.644.

Regarding TTCATGAAGAGGTCCCACCAGG, the sensor-assay potency score (higher = more potent) is -0.714.

In turn, ATGACATCGACGTCTTCCCTGA registered a sensor-assay potency score (higher = more potent) of -0.669.

TAGCTGGAGAGAGCAGCTGTGC: the sensor-assay potency score (higher = more potent) was -1.45.

As for TATCGGATGATCACGAACATGA, the sensor-assay potency score (higher = more potent) was -0.746.

Consider TTGGTTGCTGTCTTCATCTTTG, for which the sensor-assay potency score (higher = more potent) was -0.766.

As to TTACTATCTTGCACAGCACATC, the sensor-assay potency score (higher = more potent) is -1.6.

In turn, TTGTAGTAACTAAAGCATCTGC came in with a sensor-assay potency score (higher = more potent) of -0.405.

In the case of TTTCGGACTCTGCTAGTGCTCT, the sensor-assay potency score (higher = more potent) was -0.953.

For AATAGCTGGAGAGAGCAGCTGT, the sensor-assay potency score (higher = more potent) is 0.381.

TATCTTGCACAGCACATCCCCA returned a sensor-assay potency score (higher = more potent) of -0.82.
